# Assay results reported in PubChem BioAssay (NCATS).
# Where “and” joins values, the source holds several entries; their conditions need not be identical. Equal entries are not always repeated. Records with an inconclusive call do not appear. A structure can be active in one record and inactive in another. Calls of active or inactive are those of the source. Unless noted, calls come from the whole dose curve; as a rule, active = well fitted curve in the direction sought with a large enough effect; inconclusive = small, poorly fitted or top-dose-only effect, or another doubt; inactive = no such curve, though single readings can be large; an effect the other way counts as inactive or inconclusive.
# Key:
# [1] = target: Guanine nucleotide-binding protein G(i) subunit alpha-1 (Homo sapiens) (UniProt P63096); experiment: qHTS Assay for Inhibitors of RGS12 GoLoco Motif Activity (Green Fluorophore) (AID 879)
# Guanine nucleotide-binding protein G(i) subunit alpha-1 (Homo sapiens), sequence (P63096 whole entry, looked up): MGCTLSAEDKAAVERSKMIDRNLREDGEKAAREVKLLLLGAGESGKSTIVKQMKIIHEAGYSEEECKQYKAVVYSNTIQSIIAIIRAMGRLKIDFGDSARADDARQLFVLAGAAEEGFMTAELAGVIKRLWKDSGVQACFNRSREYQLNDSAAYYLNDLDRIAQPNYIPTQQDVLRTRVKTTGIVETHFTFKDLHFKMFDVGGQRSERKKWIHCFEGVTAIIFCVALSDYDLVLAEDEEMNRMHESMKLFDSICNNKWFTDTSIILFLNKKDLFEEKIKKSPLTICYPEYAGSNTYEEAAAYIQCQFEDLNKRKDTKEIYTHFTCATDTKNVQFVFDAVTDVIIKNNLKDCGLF
# Summary of the method: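 A drop in FITC polarization marked displacement of the FITC-tagged RGS12 GoLoco peptide (10 nM) from Gαi1 (50 nM). Compounds were incubated 10 min at room temperature in Tris pH 7.5 buffer containing 150 mM NaCl, 0.1 mM GDP and 0.05% NP40; unlabeled peptide titration served as control.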
# [2] = target: Pyruvate kinase (Leishmania mexicana) (UniProt Q27686); experiment: qHTS Validation Assay for Inhibitors of Leishmania Mexicana Pyruvate Kinase (AID 945)
# Pyruvate kinase (Leishmania mexicana), sequence (Q27686 2-499 E452W): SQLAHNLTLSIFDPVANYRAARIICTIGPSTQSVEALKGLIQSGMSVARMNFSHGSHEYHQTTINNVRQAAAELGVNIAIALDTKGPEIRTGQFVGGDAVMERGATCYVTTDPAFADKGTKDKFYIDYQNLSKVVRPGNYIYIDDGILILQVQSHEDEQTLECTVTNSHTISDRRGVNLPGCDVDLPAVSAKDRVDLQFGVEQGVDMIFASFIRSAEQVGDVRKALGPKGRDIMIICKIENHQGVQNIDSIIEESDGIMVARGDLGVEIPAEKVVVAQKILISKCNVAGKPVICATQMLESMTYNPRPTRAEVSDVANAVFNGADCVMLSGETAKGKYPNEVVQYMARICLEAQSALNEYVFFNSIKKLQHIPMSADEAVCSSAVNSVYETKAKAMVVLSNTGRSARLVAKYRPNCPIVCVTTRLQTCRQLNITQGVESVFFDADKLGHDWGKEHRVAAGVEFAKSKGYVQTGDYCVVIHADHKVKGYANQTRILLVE
# Summary of the method: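 LmPYK E451W 0.2 nM; 0.5 mM PEP, 0.1 mM ADP, 7 mM MgCl2, 50 mM KCl, imidazole pH 7.2, 0.01% Tween 20, 0.05% BSA; 1 h RT; PKLight luminescence; DMSO-normalized.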
# [3] = target: Alpha-galactosidase (Coffea arabica) (UniProt Q42656); experiment: Counterscreen for Glucocerebrosidase Inhibitors: qHTS Assay for Coffee Bean alpha-Galactosidase at pH 4.5 (AID 957)
# Alpha-galactosidase (Coffea arabica), sequence (Q42656 whole entry, looked up): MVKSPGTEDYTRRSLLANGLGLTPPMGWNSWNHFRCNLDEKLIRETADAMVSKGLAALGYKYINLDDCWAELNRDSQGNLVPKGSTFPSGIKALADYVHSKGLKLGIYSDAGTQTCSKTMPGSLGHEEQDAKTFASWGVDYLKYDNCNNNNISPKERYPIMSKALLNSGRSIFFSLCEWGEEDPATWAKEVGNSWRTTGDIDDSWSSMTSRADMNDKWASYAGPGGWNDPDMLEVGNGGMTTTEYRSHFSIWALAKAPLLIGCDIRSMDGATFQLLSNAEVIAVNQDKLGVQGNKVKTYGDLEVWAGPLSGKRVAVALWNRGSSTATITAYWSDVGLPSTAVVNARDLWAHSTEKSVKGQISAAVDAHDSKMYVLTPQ
# Summary of the method: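 Fluorogenic read-out: 4-methylumbelliferone at Ex 365/Em 440 nm after NaOH/glycine stop (pH 10). Enzyme 2 nM, 4-MU-alpha-galactoside 80 uM, citrate buffer pH 4.5, 20 min RT; normalized to no-enzyme and enzyme controls.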
# [4] = target: Alpha-galactosidase A (Homo sapiens) (UniProt P06280); experiment: Counterscreen for Glucocerebrosidase Inhibitors: qHTS Assay for Human alpha-Galactosidase at pH 4.5 (AID 992)
# Alpha-galactosidase A (Homo sapiens), sequence (P06280 whole entry, looked up): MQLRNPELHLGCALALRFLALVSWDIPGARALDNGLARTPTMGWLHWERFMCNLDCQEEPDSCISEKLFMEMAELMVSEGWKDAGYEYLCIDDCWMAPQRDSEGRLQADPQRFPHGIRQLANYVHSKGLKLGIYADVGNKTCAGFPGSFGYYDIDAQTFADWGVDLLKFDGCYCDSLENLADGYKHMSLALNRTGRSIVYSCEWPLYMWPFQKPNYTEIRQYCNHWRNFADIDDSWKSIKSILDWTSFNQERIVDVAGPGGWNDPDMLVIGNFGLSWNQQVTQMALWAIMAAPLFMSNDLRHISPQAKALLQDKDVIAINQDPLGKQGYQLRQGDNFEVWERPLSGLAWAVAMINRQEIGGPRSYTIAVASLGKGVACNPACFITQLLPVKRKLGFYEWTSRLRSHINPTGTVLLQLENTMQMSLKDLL
# Summary of the method: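 Steps: enzyme (2 nM final), then compound across 0.7 nM to 77 uM, then 80 uM fluorogenic galactopyranoside substrate; incubate 20 min at room temperature; quench at pH 10; measure fluorescence at 365/440 nm.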
# [5] = target: Cytochrome P450 2D6 (Homo sapiens) (UniProt P10635); experiment: qHTS Assay for Inhibitors and Substrates of Cytochrome P450 2D6 (AID 891)
# Cytochrome P450 2D6 (Homo sapiens), sequence (P10635 whole entry, looked up): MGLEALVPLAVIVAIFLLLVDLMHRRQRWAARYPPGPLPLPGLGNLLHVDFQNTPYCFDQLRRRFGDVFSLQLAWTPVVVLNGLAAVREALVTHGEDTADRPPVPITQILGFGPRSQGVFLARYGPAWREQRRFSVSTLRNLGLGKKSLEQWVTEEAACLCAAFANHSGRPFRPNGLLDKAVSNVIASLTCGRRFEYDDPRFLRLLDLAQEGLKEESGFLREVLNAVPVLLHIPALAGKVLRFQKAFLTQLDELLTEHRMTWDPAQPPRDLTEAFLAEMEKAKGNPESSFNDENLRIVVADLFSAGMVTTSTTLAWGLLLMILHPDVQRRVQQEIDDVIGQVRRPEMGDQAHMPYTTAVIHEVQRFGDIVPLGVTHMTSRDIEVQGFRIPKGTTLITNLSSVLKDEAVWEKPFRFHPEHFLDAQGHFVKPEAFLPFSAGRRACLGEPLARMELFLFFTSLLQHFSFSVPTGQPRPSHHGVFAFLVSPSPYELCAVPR
# Summary of the method: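 Luminescent read-out of luciferin formed by 5 nM human CYP2D6 demethylating 30 uM Luciferin-ME EGE (Km level) over 60 min at room temperature after NADPH regeneration addition. Data normalized to full inhibition by 1.43 uM quinidine.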
# [6] = target: Cytochrome P450 2C19 (Homo sapiens) (UniProt P33261); experiment: qHTS Assay for Inhibitors and Substrates of Cytochrome P450 2C19 (AID 899)
# Cytochrome P450 2C19 (Homo sapiens), sequence (P33261 whole entry, looked up): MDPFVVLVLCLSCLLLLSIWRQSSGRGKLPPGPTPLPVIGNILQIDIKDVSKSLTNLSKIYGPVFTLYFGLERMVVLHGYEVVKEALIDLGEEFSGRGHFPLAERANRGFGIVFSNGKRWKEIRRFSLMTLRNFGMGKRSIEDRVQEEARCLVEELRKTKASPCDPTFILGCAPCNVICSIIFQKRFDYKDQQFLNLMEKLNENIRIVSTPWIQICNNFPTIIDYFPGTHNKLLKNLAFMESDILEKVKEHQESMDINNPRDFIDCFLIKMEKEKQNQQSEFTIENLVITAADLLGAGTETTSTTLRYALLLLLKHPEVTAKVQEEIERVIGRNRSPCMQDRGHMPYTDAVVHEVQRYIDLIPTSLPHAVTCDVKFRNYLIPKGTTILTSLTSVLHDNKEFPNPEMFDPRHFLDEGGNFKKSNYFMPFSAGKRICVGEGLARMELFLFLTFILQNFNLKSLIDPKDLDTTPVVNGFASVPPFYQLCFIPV
# Summary of the method: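 NADPH-dependent conversion of Luciferin-H EGE (10uM, at KM) by 5nM enzyme in 50mM KPO4, 60 min at 37C following 10 min compound preincubation. Stopped with luciferin detection buffer; luminescence read after 20 min.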
# [7] = target: Cytochrome P450 3A4 (Homo sapiens) (UniProt P08684); experiment: qHTS Assay for Inhibitors and Substrates of Cytochrome P450 3A4 (AID 884)
# Cytochrome P450 3A4 (Homo sapiens), sequence (P08684 whole entry, looked up): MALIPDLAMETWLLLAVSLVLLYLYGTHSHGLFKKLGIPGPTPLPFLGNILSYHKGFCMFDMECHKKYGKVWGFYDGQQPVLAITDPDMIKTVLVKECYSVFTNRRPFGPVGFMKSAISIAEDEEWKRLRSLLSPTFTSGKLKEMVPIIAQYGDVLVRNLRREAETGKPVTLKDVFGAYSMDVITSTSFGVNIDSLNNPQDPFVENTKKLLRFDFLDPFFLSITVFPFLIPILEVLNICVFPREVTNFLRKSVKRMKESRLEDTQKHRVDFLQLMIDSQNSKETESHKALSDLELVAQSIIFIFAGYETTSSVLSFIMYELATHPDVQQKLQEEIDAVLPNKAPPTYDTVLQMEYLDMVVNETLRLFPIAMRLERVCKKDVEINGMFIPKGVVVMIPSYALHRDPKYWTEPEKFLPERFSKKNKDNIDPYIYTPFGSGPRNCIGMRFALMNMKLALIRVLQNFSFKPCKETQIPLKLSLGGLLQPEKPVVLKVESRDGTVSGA
# Summary of the method: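 Luminescent readout of luciferin produced by CYP3A4 (20 nM) dealkylation of Luciferin-PPXE, 25 uM (its KM). NADPH-driven reaction ran 60 min at RT after 10 min compound preincubation; data scaled to 57 uM ketoconazole as 100% inhibition.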
# [8] = HEK-293 Cancer Cell Toxicity qHTS against the NCATS CANVASS Library (AID 1347355)
# Summary of the method: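 1000 cells/well, 4 h pre-incubation 37 °C/5% CO2; 11-pnt titration; 72 h; CellTiter-Glo 15 min RT, luminescence.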
# [9] = SDT Cancer Cell Toxicity qHTS against the NCATS CANVASS Library (AID 1347365)
# Summary of the method: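 Luminescent ATP read-out (CellTiterGlo) after 72 hr compound exposure of dog glioma SDT cells, 500 per well. Eleven-point titrations; bortezomib titration run alongside as control.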
# [10] = G06 Cancer Cell Toxicity qHTS against the NCATS CANVASS Library (AID 1347368)
# Summary of the method: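 ATP luminescence (CellTiterGlo) readout of cytotoxicity. Canine G06 glioma cells, 500/well, 72 hr incubation at 37C with compounds; bortezomib titration served as control.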
# [11] = qHTS for ATAD5 Antagonist screened against the NCATS CANVASS Library (AID 1347370)
# Summary of the method: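 HEK293T-ATAD5 luc reporter, 2000 cells/well; 5hr attach; cpd + 10 uM 5-FUrd; 16hr 37C, 5% CO2. Readouts: CellTiter-Fluor fluorescence (1hr), then Amplite luciferase luminescence (30min RT).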
# [12] = qHTS for Hypoxia signaling pathway (HIF-1) antagonists against the NCATS CANVASS Library (AID 1347374)
# Summary of the method: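 Beta-lactamase reporter under HRE control in ME-180 cells; CoCl2 stimulus (60 uM solution as added), compounds 11-pt qHTS, 17 h 37C. CCF4 dye 2 h RT, 460/530 nm emission. CellTiter-Glo viability in same wells.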
# [13] = DH5-alpha competent E. coli microbial cell viability qHTS against the NCATS CANVASS Library (AID 1347377); conditions: outcome: at 46.1 µM (top of the series)
# Summary of the method: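 Luminescent ATP read-out (BacTiter-Glo, 20 min RT) after overnight 37C culture of DH5-alpha E. coli with compounds; daunomycin control at 0.2 nM–9.2 uM final.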
# [14] = qHTS for Inflammasome Signaling Inhibitors: IL-1-beta AlphaLISA screen against the NCATS CANVASS Library (AID 1347379)
# Summary of the method: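 THP-1, 1 hr compound pre-incubation, then LPS 250 ng/mL + ATP 1.25 mM (final); 16 hr total with compound; IL-1B AlphaLISA, ex 680/em 615 nm; 11-point qHTS, up to 57.5 uM final.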
# [15] = qHTS for Antimalaria activity screened against the NCATS CANVASS Library (AID 1347380)
# Summary of the method: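 SYBR Green fluorescence (ex 485, em 535 nm) read after saponin/Triton lysis and 18 h further incubation; Dd2 asexual blood-stage parasites, 72 h compound exposure, 11-pt concentration series, 2.5% hematocrit, 0.3% parasitemia.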
# [16] = qHTS for Activators of p53 Stress Response Pathway screened against the NCATS CANVASS Library (AID 1347388)
# Summary of the method: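 p53RE-bla HCT-116 cells (4000/well) were plated 5 h at 37C, exposed to compounds for 16 h at 37C over an 11-point concentration series, then loaded with CCF4 for 2 h at room temperature; 460/530 nm emission ratio read.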
# [17] = qHTS for activators of Nrf2/ARE signaling pathway screened against the NCATS CANVASS Library (AID 1347391)
# Summary of the method: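 HepG2 ARE-bla; cpd 11-pt qHTS, 16 h 37C/5% CO2; CCF4 substrate 2 h RT; read ex 405 / em 460 + 530 nm. Viability by CellTiter-Glo luminescence, 30 min RT.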
# [18] = qHTS for inhibitors of ER calcium dysfunction: SERCaMP assay screened against the NCATS CANVASS Library (AID 1347393)
# Summary of the method: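 qHTS in SH-SY5Y reporter cells: 16 h compound pretreatment, 4 h thapsigargin, then secreted Gaussia luciferase measured by luminescence.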
# [19] = qHTS for inhibitors of Wild type Zika virus screened against the NCATS CANVASS Library (AID 1347396)
# Summary of the method: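 Vero 766 (African green monkey) cells, 1000 per well, attached overnight, then compounds were added in an 11-point series before wild-type Zika virus infection. After 72 h at 37C, cell viability was read as CellTiter Glo luminescence.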
# [20] = qHTS for inhibitors of Rabies Virus screened against the NCATS CANVASS Library (AID 1347402; calls by dose curve)
structure (smiles),measurement,setting,value
C[C@H](N)Cc1cnc[nH]1,outcome,[1],inactive
same,outcome,[2],inactive
same,outcome,[3],inactive
same,outcome,[4],inactive
COc1ccc(C[C@H]2NC[C@H](O)[C@@H]2OC(C)=O)cc1,Potency,[5],7940 nM (active)
same,Potency,[6],3.16 µM (active)
O=C1NCN(c2ccccc2)C12CCN(C[C@H]1COc3ccccc3O1)CC2,outcome,[1],inactive
same,Potency,[5],126 nM (active) and 63.1 nM (active)
same,Potency,[6],inactive and 7.94 µM (active)
same,outcome,[2],inactive
same,outcome,[3],inactive
same,outcome,[4],inactive
CN1[C@@H]2CC[C@H]1CC(O[C@@H](c1ccccc1)c1ccc(Cl)cc1)C2 (stereo partly specified),outcome,[1],inactive
same,Potency,[5],1.26 µM (active) and 1.58 µM (active)
same,outcome,[2],inactive
same,outcome,[3],inactive
same,outcome,[4],inactive
COc1ccc(-n2nc(C(F)(F)F)cc2-c2ccc(Cl)cc2)cc1,outcome,[1],inactive
same,Potency,[6],7.94 µM (active)
same,outcome,[2],inactive
same,outcome,[3],inactive
same,outcome,[4],inactive
O=C(/C=C\c1ccc(Cl)cc1)N[C@@]12CCC(=O)[C@@H]3Oc4c(O)ccc5c4[C@@]31CCN(CC1CC1)[C@@H]2C5,Potency,[5],5010 nM (active)
CCOC(=O)c1ncn2c1CN(C)C(=O)c1cc(N=[N+]=[N-])ccc1-2,Potency,[7],inactive
CC1=C(O)C(=O)[C@H]2O[C@@H]2C1=O,Potency,[6],0.158 µM (active)
CS(=O)(=O)Nc1ccc(Cc2noc(-c3ccc4[nH]cc(CCN)c4c3)n2)cc1,Potency,[5],126 nM (active)
c1ccc(CCCCN2CCC(c3ccccc3)CC2)cc1,Potency,[7],inactive
same,Potency,[5],39.8 nM (active)
C=C(C)[C@H]1CN[C@H](C(=O)O)[C@@H]1CC(=O)O,outcome,[1],inactive
same,Potency,[7],inactive
same,outcome,[2],inactive
same,outcome,[3],inactive
same,outcome,[4],inactive
CCCCC1(C2CCCC2)Cc2cc(OCCCC(=O)O)c(Cl)c(Cl)c2C1=O (stereo unspecified),Potency,[7],inactive
NC(=NCCc1ccc(I)cc1)SCCCc1cnc[nH]1,Potency,[7],0.794 µM (active)
N#CC(C#N)=NNc1ccc(OC(F)(F)F)cc1,Potency,[7],5.01 µM (active)
CC(C)(c1ccc(OCC2CO2)cc1)c1ccc(OCC2CO2)cc1 (stereo unspecified),Potency,[7],inactive
S=C=Nc1cccc(C2(N3CCCCC3)CCCCC2)c1,Potency,[6],inactive
C/C(=C\C=C/[C@@H](C)C(=O)O)[C@H]1CN[C@H](C(=O)O)[C@@H]1CC(=O)O,Potency,[6],inactive
N[C@H](C(=O)O)c1cc(=O)[nH]o1,outcome,[1],inactive
same,Potency,[7],inactive
same,Potency,[5],inactive
same,Potency,[6],inactive
same,outcome,[2],inactive
same,outcome,[3],inactive
same,outcome,[4],inactive
O=C1CC[C@@]2(O)[C@H]3Cc4ccc(O)c5c4[C@@]2(CCN3CC2CC2)[C@@H]1O5,outcome,[1],inactive
same,outcome,[2],inactive
same,outcome,[3],inactive
same,outcome,[4],inactive
CN1[C@@H]2CC[C@H]1CC(OC(=O)N1Cc3ccccc3NC1=O)C2 (stereo partly specified),Potency,[7],inactive
C[C@@H]1O[C@H](O[C@@H]2C[C@@H](O)[C@]3(CO)[C@H]4[C@H](O)C[C@]5(C)[C@@H](C6=CC(=O)OC6)CC[C@@]5(O)[C@@H]4CC[C@]3(O)C2)[C@@H](O)[C@H](O)[C@H]1O,Potency,[5],50.1 nM (active)
Oc1ccc2c3c1O[C@H]1c4oc5ccccc5c4C[C@]4(O)[C@H](C2)N(CC2CC2)CC[C@@]314,outcome,[1],inactive
same,Potency,[5],1260 nM (active)
same,outcome,[2],inactive
same,outcome,[3],inactive
same,outcome,[4],inactive
Oc1ccc2c3c1O[C@H]1c4[nH]c5ccccc5c4C[C@]4(O)[C@H](C2)N(CC2CC2)CC[C@@]314,outcome,[1],inactive
same,Potency,[5],2.51 µM (active) and 631 nM (active)
same,outcome,[2],inactive
same,outcome,[3],inactive
same,outcome,[4],inactive
O=C(O)c1ccccc1-c1c2cc(Br)c(=O)cc-2oc2[c]([Hg])c(O)c(Br)cc12,Potency,[7],25.1 µM (active)
same,Potency,[6],3.16 µM (active)
CC(=O)N[C@H]1CCN2CCC[C@H]12,Potency,[8],inactive
same,Potency,[9],inactive
same,Potency,[10],inactive
same,Potency,[11],inactive
same,Potency,[12],inactive
same,outcome,[13],inactive
same,Potency,[14],inactive
same,Potency,[15],inactive
same,Potency,[16],inactive
same,Potency,[17],inactive
same,Potency,[18],inactive
same,Potency,[19],inactive
same,outcome,[20],inactive
NC[C@H](CC(=O)O)c1ccc(Cl)cc1,Potency,[5],794 nM (active)
same,Potency,[6],2.51 µM (active)
CNCCc1ccc(O)cc1,Potency,[8],inactive
same,Potency,[9],inactive
same,Potency,[10],inactive
same,Potency,[11],inactive
same,Potency,[12],inactive
same,outcome,[13],inactive
same,Potency,[14],inactive
same,Potency,[16],inactive
same,Potency,[17],inactive
same,Potency,[18],inactive
same,Potency,[19],inactive
same,outcome,[20],inactive
